AC50 and outcome data for 3 compounds are collected here from PubChem BioAssay (EPA / NIEHS).

By AC50 is commonly meant the concentration giving half of the maximal activity seen.

Calls of active or inactive are those of the source. Rule for the calls: active = hit-call score of the fitted dose curve at least 0.9, where 1 is the maximum; inactive = score below 0.9.

Read-out in assay [1]: Transforming growth factor beta 1 (TGFb1), TGFB1 (gene 7040)
The assay is described as follows: BSK_KF3CT_TGFb1: BioMAP Diversity Plus: KF3CT Assay for Transforming growth factor beta 1 (TGFb1) Biomarker Activity (AID 2283072). As to conditions: primary human keratinocytes with fibroblasts; actives raise or lower the signal. The method, boiled down:
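Primary human skin cells (keratinocytes, foreskin fibroblasts) were co-cultured, exposed to test chemical and sampled at 24 h. TGF-b1 levels were measured by ELISA and fitted bidirectionally relative to DMSO.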

Read-out in assay [2]: C-C motif chemokine 2 (Homo sapiens) (UniProt P13500)
The assay is described as follows: BSK_KF3CT_MCP1: BioMAP Diversity Plus: KF3CT Assay for Monocyte Chemoattractant Protein 1 (MCP1/CCL2) Biomarker Activity (AID 2283073). To be noted: primary human keratinocytes with fibroblasts; actives raise or lower the signal. Put shortly: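 Human keratinocyte plus foreskin fibroblast primary co-culture exposed to chemical for 24 h. MCP-1 levels measured by ELISA. Bidirectional curve fitting relative to DMSO negative control as baseline.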

Read-out in assay [3]: Matrix Metallopeptidase 9 (MMP9), MMP9 (gene 4318)
Put plainly: BSK_KF3CT_MMP9: BioMAP Diversity Plus: KF3CT Assay for Matrix Metallopeptidase 9 (MMP9) Biomarker Activity (AID 2283074).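 For AC50: MMP9 protein level quantified by ELISA in the co-culture.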 As to conditions: primary human keratinocytes with fibroblasts; actives raise or lower the signal. Put shortly:
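Keratinocyte plus foreskin fibroblast human primary skin co-culture was dosed with chemical and MMP-9 was quantified by ELISA 24 h later. Bidirectional curve fitting used DMSO as negative control and activity baseline.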

Read-out in assay [4]: urokinase plasminogen activator (uPA), PLAU (gene 5328)
Put plainly: BSK_KF3CT_uPA: BioMAP Diversity Plus: KF3CT Assay for urokinase plasminogen activator (uPA) Biomarker Activity (AID 2283075). To be noted: primary human keratinocytes with fibroblasts; actives raise or lower the signal. Put shortly: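 Human keratinocyte plus foreskin fibroblast primary co-culture exposed to chemical for 24 h. uPA levels were quantified by ELISA, and activity was fitted bidirectionally against a DMSO negative-control baseline.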

Read-out in assay [5]: CD40, CD40 (gene 958)
The assay is described as follows: BSK_LPS_CD40: BioMAP Diversity Plus: LPS Assay for CD40 Biomarker Activity (AID 2283076). As to conditions: primary human HUVEC with PBMC; actives raise or lower the signal. Put shortly: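 Primary human umbilical vein endothelial cells co-cultured with peripheral blood mononuclear cells, LPS-stimulated, were dosed with chemical and read 24 h later. CD40 levels were measured by ELISA and fitted bidirectionally against DMSO as negative control and baseline.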

Read-out in assay [6]: E-selectin (Homo sapiens) (UniProt P16581)
The assay is described as follows: BSK_LPS_Eselectin: BioMAP Diversity Plus: LPS Assay for Eselectin Biomarker Activity (AID 2283077). To be noted: primary human HUVEC with PBMC; actives raise or lower the signal. Put shortly: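 Human umbilical vein endothelial cells co-cultured with peripheral blood mononuclear cells under LPS stimulation; E-selectin measured by ELISA 24 h after chemical dosing. Activity fitted bidirectionally against DMSO as negative control and baseline.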

Read-out in assay [7]: Interleukin-8 (IL8), CXCL8 (gene 3576)
The assay is described as follows: BSK_LPS_IL8: BioMAP Diversity Plus: LPS Assay for Interleukin-8 (IL8) Biomarker Activity (AID 2283078). As to conditions: primary human HUVEC with PBMC; actives raise or lower the signal. Put shortly: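 Human umbilical vein endothelial cells co-cultured with PBMC were stimulated with LPS; IL-8 levels were measured by ELISA 24 h after chemical dosing. Activity was fitted bidirectionally against DMSO as negative control and baseline.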

Assay [8] in a line: BSK_LPS_SRB: Viability Assessment in the BioMAP Diversity Plus: LPS Assay (AID 2283079).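 Note: total protein by sulforhodamine B absorbance as a cytotoxicity measure; measured one day after compound addition; fitted in both directions against DMSO so loss or gain of signal counts.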 As to conditions: primary human HUVEC with PBMC. The method, boiled down:
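Human umbilical vein endothelial cells co-cultured with PBMC (LPS system) were dosed for 24 h. Total protein was stained with 0.1% sulforhodamine B after 10% TCA fixation, read at 560 nm, and fitted bidirectionally against DMSO baseline.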

Read-out in assay [9]: Interleukin-1 alpha (IL1a), IL1A (gene 3552)
Put plainly: BSK_LPS_IL1a: BioMAP Diversity Plus: LPS Assay for Interleukin-1 alpha (IL1a) Biomarker Activity (AID 2283080). As to conditions: primary human HUVEC with PBMC; actives raise or lower the signal. Put shortly:
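Human umbilical vein endothelial cells co-cultured with peripheral blood mononuclear cells were LPS-stimulated and exposed to test chemicals for 24 h. IL-1 alpha was quantified by ELISA, with bidirectional curve fitting against DMSO as the negative control and baseline.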

Read-out in assay [10]: Monocyte Chemoattractant Protein-1 (MCP1), CCL2 (gene 6347)
The assay is described as follows: BSK_LPS_MCP1: BioMAP Diversity Plus: LPS Assay for Monocyte Chemoattractant Protein-1 (MCP1) Biomarker Activity (AID 2283081).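 For AC50: co-culture stimulated with LPS; secreted MCP-1 protein quantified by ELISA in culture supernatant.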 To be noted: primary human HUVEC with PBMC; actives raise or lower the signal. Put shortly: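 HUVEC plus PBMC co-culture (human primary cells, LPS system) exposed to test chemical for 24 h; MCP-1 measured by ELISA. Bidirectional curve fitting against DMSO baseline; parallel SRB total-protein staining flags overt cytotoxicity.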

The nature of assay [11]: BSK_LPS_PGE2: BioMAP Diversity Plus: LPS Assay for Prostaglandin E2 (PGE2) Biomarker Activity (AID 2283082).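 For AC50: secreted prostaglandin E2 measured by ELISA in LPS-stimulated co-culture.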 As to conditions: primary human HUVEC with PBMC; actives raise or lower the signal. The method, boiled down: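 LPS-activated HUVEC/PBMC co-culture; cmpd dosed, 24 h; PGE2 by ELISA; bidirectional fit vs DMSO; SRB (0.1%, TCA-fixed, 560 nm) in parallel plates for overt cytotox.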

Read-out in assay [12]: Macrophage colony-stimulating factor (MCSF), CSF1 (gene 1435)
The assay is described as follows: BSK_LPS_MCSF: BioMAP Diversity Plus: LPS Assay for Macrophage colony-stimulating factor (MCSF) Biomarker Activity (AID 2283083). To be noted: primary human HUVEC with PBMC; actives raise or lower the signal. The method, boiled down:
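Human umbilical vein endothelial cells co-cultured with peripheral blood mononuclear cells were exposed to compound for 24 h. M-CSF levels were measured by ELISA, and bidirectional curve fitting used DMSO as the negative control and baseline.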

Read-out in assay [13]: Tissue Factor, F3 (gene 2152)
The assay is described as follows: BSK_LPS_TissueFactor: BioMAP Diversity Plus: LPS Assay for Tissue Factor Biomarker Activity (AID 2283084). To be noted: primary human HUVEC with PBMC; actives raise or lower the signal. Put shortly: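 Human umbilical vein endothelial cells co-cultured with peripheral blood mononuclear cells were dosed and stimulated with LPS. Cell-surface CD142 was quantified by ELISA at 24 h. Activity was fitted bidirectionally against DMSO baseline.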

Read-out in assay [14]: Tumor necrosis factor (Homo sapiens) (UniProt P01375)
Put plainly: BSK_LPS_TNFa: BioMAP Diversity Plus: LPS Assay for Tumour Necrosis Factor alpha (TNFa) Biomarker Activity (AID 2283085). To be noted: primary human HUVEC with PBMC; actives raise or lower the signal. Put shortly:
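Read-out is ELISA of TNFa in primary human endothelial cell–PBMC co-cultures at 24 h after compound. Activity in either direction was fitted against DMSO.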

Read-out in assay [15]: Vascular cell adhesion molecule 1 (VCAM1), VCAM1 (gene 7412)
The assay is described as follows: BSK_LPS_VCAM1: BioMAP Diversity Plus: LPS Assay for Vascular cell adhesion molecule 1 (VCAM1) Biomarker Activity (AID 2283086). As to conditions: primary human HUVEC with PBMC; actives raise or lower the signal. The method, boiled down: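 HUVEC + PBMC co-culture, LPS system; compound 24 h; VCAM-1 by ELISA; bidirectional fit vs DMSO control; parallel SRB (0.1%, TCA-fixed, 560 nm) for cytotoxicity.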

Read-out in the next assay: CD38, CD38 (gene 952)
Put plainly: BSK_SAg_CD38: BioMAP Diversity Plus: SAg Assay for CD38 Biomarker Activity (AID 2283087). To be noted: primary human HUVEC with PBMC; actives raise or lower the signal. The method, boiled down:
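Human HUVEC plus PBMC co-culture stimulated with superantigen; CD38 measured by ELISA 24 h after chemical dosing. Fluorescence read-out, bidirectional fit against DMSO; cytotoxicity tracked in parallel by SRB and Alamar Blue.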

Read-out in assay [16]: CD40, CD40 (gene 958)
Put plainly: BSK_SAg_CD40: BioMAP Diversity Plus: SAg Assay for CD40 Biomarker Activity (AID 2283088). As to conditions: primary human HUVEC with PBMC; actives raise or lower the signal. Put shortly: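 Human umbilical vein endothelial cells co-cultured with PBMC; CD40 levels measured by ELISA with fluorescence read-out 24 h after chemical dosing. Gain or loss of signal fitted bidirectionally against DMSO baseline.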

Read-out in the next assay: CD69, CD69 (gene 969)
The assay is described as follows: BSK_SAg_CD69: BioMAP Diversity Plus: SAg Assay for CD69 Biomarker Activity (AID 2283089).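 For AC50: cell surface CD69 protein quantified by ELISA with fluorescence detection.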 To be noted: primary human HUVEC with PBMC; actives raise or lower the signal. Put shortly:
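Endothelial/PBMC co-culture; chemical added; 24 h incubation; CD69 ELISA with fluorescence detection; bidirectional fit vs DMSO.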

Read-out in assay [17]: Monocyte Chemoattractant Protein-1 (MCP1), CCL2 (gene 6347)
Put plainly: BSK_SAg_MCP1: BioMAP Diversity Plus: SAg Assay for Monocyte Chemoattractant Protein-1 (MCP1) Biomarker Activity (AID 2283090). As to conditions: primary human HUVEC with PBMC; actives raise or lower the signal. Put shortly:
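MCP-1 levels in the endothelial–PBMC SAg co-culture were quantified by ELISA at 24 h post-dosing; both increases and decreases versus DMSO scored. Cytotoxicity monitored by SRB total protein in parallel cultures.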

Read-out in assay [18]: E-selectin (Homo sapiens) (UniProt P16581)
Put plainly: BSK_SAg_Eselectin: BioMAP Diversity Plus: SAg Assay for Eselectin Biomarker Activity (AID 2283091). To be noted: primary human HUVEC with PBMC; actives raise or lower the signal. Put shortly: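 HUVEC co-cultured with PBMC, compound dosed then read at 24 h; E-selectin measured by ELISA. Activity fitted bidirectionally against DMSO as negative control and baseline.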

Sequence of Tumor necrosis factor (Homo sapiens) (P01375 whole entry, looked up): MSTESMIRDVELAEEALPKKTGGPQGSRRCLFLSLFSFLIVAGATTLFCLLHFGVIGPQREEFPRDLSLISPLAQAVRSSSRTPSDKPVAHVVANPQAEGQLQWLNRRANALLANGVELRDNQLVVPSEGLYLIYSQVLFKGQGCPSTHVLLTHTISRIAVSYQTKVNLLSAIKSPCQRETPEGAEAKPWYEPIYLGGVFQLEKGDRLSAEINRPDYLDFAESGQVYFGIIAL
Sequence of E-selectin (Homo sapiens) (P16581 whole entry, looked up): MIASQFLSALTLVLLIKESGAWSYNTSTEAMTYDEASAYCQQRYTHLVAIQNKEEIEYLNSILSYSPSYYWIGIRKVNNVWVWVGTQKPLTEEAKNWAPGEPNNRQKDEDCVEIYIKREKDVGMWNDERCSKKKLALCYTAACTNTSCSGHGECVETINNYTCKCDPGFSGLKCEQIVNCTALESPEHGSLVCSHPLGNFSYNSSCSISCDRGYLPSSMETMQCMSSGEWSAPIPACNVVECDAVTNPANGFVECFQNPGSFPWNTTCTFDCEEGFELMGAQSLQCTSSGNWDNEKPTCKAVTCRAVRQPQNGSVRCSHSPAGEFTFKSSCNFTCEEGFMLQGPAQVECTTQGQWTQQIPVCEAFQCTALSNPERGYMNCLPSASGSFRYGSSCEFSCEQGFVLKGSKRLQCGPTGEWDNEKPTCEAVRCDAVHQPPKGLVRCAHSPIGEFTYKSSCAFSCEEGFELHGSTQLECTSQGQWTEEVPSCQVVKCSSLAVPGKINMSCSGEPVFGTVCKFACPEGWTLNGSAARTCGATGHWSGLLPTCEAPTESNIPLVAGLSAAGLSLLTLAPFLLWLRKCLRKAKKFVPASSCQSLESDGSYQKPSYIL

As for `NC(=O)c1nc(-c2cccc(-c3cc(F)ccc3OCC(F)(F)C(F)(F)F)c2)n[nH]1`, the AC50 in assay [1] is 36.1 µM (active); in assay [2] it was 34 µM (active); in [3], 39.7 µM (active); in assay [4] it was 43.1 µM (active); with CD40, CD40 (gene 958) [5], 22.6 µM (active); in assay [6], 37.7 µM (active). The AC50 in [7] was 33.7 µM (active); in [8], 31.6 µM (active); in [9] it was 41.4 µM (active); in assay [10], 33.6 µM (active); in [11] it was 38.2 µM (active); in [12], 29.4 µM (active). In addition, the AC50 in assay [13] is 33.4 µM (active); in assay [14], 37.4 µM (active); in assay [15], 35.3 µM (active); with CD38, CD38 (gene 952), 29.5 µM (active); in the assay with CD40, CD40 (gene 958) [16], 26.9 µM (active); with CD69, CD69 (gene 969), 26.2 µM (active). For the same compound, the AC50 is 29 µM (active) in assay [17] and 19.3 µM (active) in assay [18].

For the compound `CCO[Si](CCCNC(N)=O)(OCC)OCC`, the outcome was “inactive” in [1]; “inactive” in assay [2]; “inactive” in [3]; “inactive” in assay [4]; “inactive” in the assay with CD40, CD40 (gene 958) [5]; “inactive” in [6]. Further, the outcome in assay [7], in assay [8], in assay [9], in [10], in [11] and in assay [12] was inactive. In addition, the outcome in [13] is “inactive”; in [14] it was “inactive”; in assay [15], “inactive”; with CD40, CD40 (gene 958) [16] it was “inactive”; with CD69, CD69 (gene 969), “inactive”; in assay [17] it was “inactive”. Besides, the outcome in assay [18] was inactive.

As for `CN(C)C(=O)C1(N2CCCCC2)CCN(CC[C@@]2(c3ccc(Cl)c(Cl)c3)CN(C(=O)c3ccccc3)CCO2)CC1`, the AC50 in assay [1] is 29.8 µM (active); in [2] it was 35 µM (active); in assay [3] it was 25.5 µM (active); in assay [4], 32.1 µM (active); in [6], 29.2 µM (active); in [7], 25.7 µM (active). Also, the AC50 in assay [8] was 18.9 µM (active); in assay [9], 18.9 µM (active); in assay [10], 25.2 µM (active); in [12], 20.8 µM (active); in [13] it was 31.2 µM (active); in [14], 35.4 µM (active). Further, the AC50 is 26.6 µM (active) in assay [15]; 21.3 µM (active) with CD38, CD38 (gene 952); 18.9 µM (active) with CD40, CD40 (gene 958) [16]; 16.5 µM (active) with CD69, CD69 (gene 969); 22.2 µM (active) in [17]; 28.3 µM (active) in assay [18]. For the same compound, in assay [11], the outcome was inactive.
